Compound activity (PubChem BioAssay)
In the library only some 1.3% were active in any assay of this set; here they are far more common.
UGM FP inh – inhibitors of M. tuberculosis UDP-galactopyranose mutase; 0.06% of 320,000 active; inhibition, % at 10 µM; purified UGM, fluorescence polarization probe displacement; P9WIQ1; in the data active = inhibition above about 10%, passing the limit was not always enough; inconclusive = no clear call, values can overlap the other calls
Rv3671c protease – inhibitors of M. tuberculosis serine protease Rv3671c | 0.048% of 320,000 active | P9WHR9 | inhibition, % at 5.96 µM; in the data active = inhibition above about 38%;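 also: extracellular domain of Rv3671c used as enzyme; 0% = enzyme with DMSO and 100% = no enzyme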
Target sequence (P9WHR9 whole entry, looked up, the tested form may be a part): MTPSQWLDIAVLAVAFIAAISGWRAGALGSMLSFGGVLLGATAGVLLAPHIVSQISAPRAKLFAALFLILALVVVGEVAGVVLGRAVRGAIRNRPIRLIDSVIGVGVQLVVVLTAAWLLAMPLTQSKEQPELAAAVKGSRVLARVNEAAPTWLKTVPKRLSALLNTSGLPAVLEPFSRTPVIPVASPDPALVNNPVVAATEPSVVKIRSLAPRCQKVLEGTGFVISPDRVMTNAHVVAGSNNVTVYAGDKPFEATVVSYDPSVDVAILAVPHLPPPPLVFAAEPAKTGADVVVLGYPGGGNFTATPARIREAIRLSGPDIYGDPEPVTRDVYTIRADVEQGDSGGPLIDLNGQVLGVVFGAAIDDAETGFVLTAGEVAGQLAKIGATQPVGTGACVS
FadD28 binding – M. tuberculosis FadD28 bisubstrate binding inhibition. FadD28 bisubstrate probe binding, fluorescence polarization. inhibition, % at 12.5 µM. 0.22% of 360,000 active. AID 588549; in the data active = inhibition above about 8.5%, passing the limit was not always enough; inconclusive = no clear call, values can overlap the other calls
RecA intein inh – blocks M. tuberculosis RecA intein splicing | P9WHJ3 | cell-free RecA intein splicing, fluorescence | inhibition, % (test concentration not listed) | 0.75% of 290,000 active | AID 2221; in the data active = inhibition above about 30%; inconclusive = no clear call, values can overlap the other calls;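 also: 0% = vehicle wells and 100% = reference inhibitor control wells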
BJeLR viability – kills HRASV12-expressing BJeLR cells. BJeLR (HRASV12) viability, CellTiter-Glo ATP luminescence, 48 h. inhibition, % (test concentration not listed). 0.17% of 300,000 active. AID 1554; in the data active = inhibition above about 50%; inconclusive = no clear call, values can overlap the other calls
PrP 5UTR inh – inhibition of PrP 5' UTR reporter expression | inhibition, % (test concentration not listed) | 0.35% of 340,000 active | cell-based PrP 5' UTR mRNA reporter, plate reader; in the data active = inhibition above about 52%; also: 0 = median of the neutral control wells
GFP chromophore – counter-screen GFP chromophore formation inhibition; cell-free GFP chromophore formation, fluorescence; shares compounds with RecA intein inh; EC50, µM; 83% of 2,100 active; AID 434968; call rule not given here
Starred values were filed as active, the others as inactive; ? = inconclusive; . = no result given.

SMILES | UGM FP inh | Rv3671c protease | FadD28 binding | RecA intein inh | BJeLR viability | PrP 5UTR inh | GFP chromophore
COc1ccc(NC(=O)C2(C)CCN2C(=O)C(C)C)cc1F (configuration not stated) | . | . | -1 | . | . | . | .
CN(C1=C(NC(=O)c2ccccc2)C(=O)c2ccccc2C1=O)C1CCS(=O)(=O)C1 (configuration not stated) | 0 | -113 | 1 | 93* | 8 | -19 | 2.7*
Cn1nnnc1SCC(=O)N1CCN(S(=O)(=O)c2ccc(Cl)cc2)CC1 | 0 | -1 | -1 | 2 | 4 | -4 | .
CC(=O)N(C1=C(N2CCOCC2)C(=O)c2ccccc2C1=O)c1ccc(C(=O)O)cc1 | 2 | -53 | 0 | 61* | -15 | -1 | 20*
Cc1ccc2c(C)c(C(=O)N3CCC(C(N)=O)(N4CCCCC4)CC3)oc2c1C | . | . | -3 | . | . | . | .
CN(C)C(=S)N=Nc1[nH]c2ccccc2c1O | 1 | 13 | . | 59* | 23 | . | 8.2*
O=C(O)c1ccccc1C(=O)Nc1ccccc1 | -5 | 1 | 1 | 0 | 3 | -14 | .
Cn1nc(C(C)(C)C)cc1C(=O)N1CCCCC1c1cc(C(=O)NCc2ccc(F)cc2)no1 (configuration not stated) | . | . | -2 | . | . | . | .
FC(F)(F)c1nnc(-c2ccccc2)nc1Sc1ccccc1 | 3 | 6 | -5 | 63* | -6 | -20 | 27*
O=C(NC1(O)C(=O)c2ccccc2C1=O)c1ccccc1 | 2 | -116 | -2 | 50* | -11 | -29 | 16*
C=C(C(=O)Oc1ccccc1C(C)(C)C)c1ccccc1 | 1 | -17 | . | . | . | . | .
CC1Cc2ccccc2N1C(=O)CSc1ccccn1 (configuration not stated) | . | . | -1 | . | . | . | .
CC1(C(=O)Nc2cccc3c2CCCC3)CCN1C(=O)CCC1CCCC1 (configuration not stated) | . | . | -2 | . | . | . | .
COc1ccc(S(=O)(=O)N2CCC3(CC2)OCCN3S(=O)(=O)c2cccs2)cc1 | -1 | 9 | -4 | 6 | 13 | 7 | .
CC(C)C[C@H]1C(=O)N2CCCC2[C@]2(O)O[C@](NC(=O)[C@@H]3C=C4c5cccc6[nH]cc(c56)CC4N(C)C3)(C(C)C)C(=O)N12 (some centres not stated) | 8 | -40 | -3 | ? | -6 | -10 | .
O=C(COC(=O)c1ccccc1Br)Nc1cccnc1Cl | 1 | 9 | -2 | . | . | 2 | .
COc1ccc(OC)c(-c2csc(NC(=O)c3ccc(F)cc3)n2)c1 | -3 | -3 | -1 | -2 | -6 | -28 | .
Brc1cc(-c2ccccc2)nc(-c2ccccc2)n1 | 0 | 2 | -3 | 4 | -5 | . | .
O=C1c2ccccc2C(=O)C1c1nccc2ccccc12 | -1 | -21 | 0 | 0 | 16 | 35 | .
COC(=O)c1c(C)nc2ccccc2c1-c1ccccc1 | -3 | -7 | -5 | 1 | -9 | -11 | .
CN1CC[C@@H]2C(=O)N3CCc4ccc(-c5ccc6c(c5)OCO6)cc4[C@@H]3C[C@@H]21 | . | . | 0 | . | . | -7 | .
CN1CCN(C(c2ccc(C(F)(F)F)cc2)c2cc(Cl)c3cccnc3c2O)CC1 (configuration not stated) | 0 | 1 | . | 44* | 19 | . | 18*
CCOC(=O)CC1=NN(c2ccccc2)C(=O)/C1=C\c1ccc(OC)cc1OC | -2 | 1 | 1 | 47* | -5 | -25 | 0.41*
CCOc1cc(/C=N\NC(=O)OC(C)(C)C)ccc1OC(=O)c1ccco1 | 1 | 7 | -1 | 31* | -4 | -20 | >38
O=C(c1cc(F)c(F)cc1Cl)N1CCN(c2ccc([N+](=O)[O-])c3ncccc23)CC1 | 1 | -9 | -5 | 32* | -2 | -23 | 23*
SMILES | UGM FP inh | Rv3671c protease | FadD28 binding | RecA intein inh | BJeLR viability | PrP 5UTR inh | GFP chromophore
COc1ccc(NC(=O)Nc2cccc3ccccc23)cc1S(N)(=O)=O | -4 | 3 | . | 3 | 3 | -8 | .
CCOC1=C2[C@H](c3ccccc3)N(S(=O)(=O)c3ccc(C)cc3)C(C(C)(C)C)[C@H]2C(C#N)(C#N)C(C#N)(C#N)C1 (some centres not stated) | . | . | -5 | . | . | . | .
CCOC(=O)N/N=C\c1ccc(OC(=O)c2ccco2)cc1 | -1 | 4 | -4 | 34* | 2 | -27 | >38
COc1cc(/C=C(\C#N)C(=O)c2c[nH]c3ccccc23)cc(OC)c1O | -25 | -6 | 2 | 92* | 5 | -41 | 5.2*
CCOC(=O)C/C(C)=N/NC(=O)COc1ccccc1C | 3 | -20 | -1 | 62* | -5 | -19 | 13*
COC(=O)c1cc(OC)c(OC)cc1NC(=O)CCN1C(=O)C2CCCCC2C1=O (configuration not stated) | . | . | -2 | . | . | . | .
COCCNC(=O)C1(C)CCN(Cc2cccc(Oc3ccccc3)c2)C1 (configuration not stated) | . | . | -5 | . | . | . | .
O=C(Oc1ccc(N2C(=O)C3C4CCC(C4)C3C2=O)cc1)c1ccco1 (configuration not stated) | -1 | 5 | -2 | 30* | -2 | -3 | >38
Cc1[nH]nc2c1C(c1cccc(OC(=O)N3CCOCC3)c1)C(C#N)=C(N)O2 (configuration not stated) | 1 | -4 | -4 | 59* | -7 | -10 | 35*
CCOc1cc(/C=N\NC(=O)OC)ccc1OC(=O)c1ccco1 | 0 | 3 | -5 | 25 | -14 | -3 | .
Cc1cccc(N2CCN(C(=O)c3c(-c4ccccc4Cl)noc3C)CC2)c1C | 4 | 0 | -4 | 10 | 34 | 46 | .
N=NC(=O)c1ccccc1Nc1c(O)[nH]c2ccccc12 | . | . | -2 | . | . | -23 | .
CCCCCn1c(NC(=O)c2ccco2)c(S(=O)(=O)c2ccc(C)cc2)c2nc3ccccc3nc21 | 1 | -19 | 1 | 80* | 3 | -7 | >38
COc1cc(/C=C2/C(=O)N(c3ccc(C)c(C)c3)N=C2C)cc([N+](=O)[O-])c1O | 2 | -3 | 1 | 42* | 6 | -21 | 21*
COC(=O)c1ccccc1NC(=S)NC(=O)c1ccc(C)cc1 | 0 | -2 | -4 | 36* | -17 | -10 | 0.49*
COc1cc(C2C(C#N)=C(N)Oc3n[nH]c(C)c32)cc2c1OCO2 (configuration not stated) | 0 | -4 | -1 | 92* | -2 | -26 | 4.9*
COC(=O)c1cccc(N2C(=O)C(Cl)=C(N3CCOCC3)C2=O)c1 | 1 | -5 | -4 | 68* | -11 | -19 | 5.2*
CCOc1cc(C(c2c(C)[nH][nH]c2=O)c2c(C)[nH][nH]c2=O)ccc1O | -1 | -23 | 0 | 96* | -7 | -18 | 1.1*
CCC(=O)N/N=C(\C)CC(=O)Nc1cccc([N+](=O)[O-])c1 | 2 | 3 | -3 | 76* | -5 | -11 | 29*
CC(=O)OCCNc1cc(SCc2ccco2)c2nonc2c1[N+](=O)[O-] | 3 | -13 | -1 | 78* | -18 | -3 | 11*
CCC12C(=Nc3c(Cl)cccc31)C[C@@H]1CCN3C(=O)CCC[C@H]2[C@H]13 (some centres not stated) | . | . | -4 | . | . | -13 | .
CS(=O)(=O)Nc1cccc(NC(=O)C2Cc3c(-c4ccccc4)ccnc3O2)c1 (configuration not stated) | . | . | -3 | . | . | . | .
